# Beta apoptosis: beta cell apoptosis inhibition; INS-1E cytokine-induced death, ATP luminescence, 48 h; percent of positive-control rescue, neutral wells zero; protection from apoptosis, % (no concentration beside the values); hit rate 0.8% among 300,000; AID 435005;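 active = Every replicate reaches about 75%, or at least half do and their mean reaches it too, limit read from the data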;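 also: 0% = cytokine-treated negative control wells and 100% = positive control rescue; higher means more ATP so stronger rescue from cytokine killing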
# A1 inh: inhibitors of the anti-apoptotic protein A1, read as caspase activation; MEF A1-2A-BIM cells, Caspase-Glo 3/7 luminescence, 3 h; percent of clofoctol response, vehicle zero; caspase activation, % (test concentration not listed); hit rate 0.066% among 330,000; AID 2462;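 active = over half of replicate activation scores above 10%, or exactly half above 10 with the replicate mean above 10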
# 697 NFkB inh: lowers PMA/ionomycin-induced NF-kB signal in 697 B cells. 697 B-cell NF-kB luciferase reporter, 16 h. inhibition, % at 4 µM. hit rate 0.33% among 330,000. AID 435022; in the data active = inhibition above about 35%
# Jurkat NFkB inh: lowers PMA/ionomycin-induced NF-kB signal in Jurkat cells; PMA/ionomycin-induced NF-kB luciferase reporter, luminescence; AID 435003; inhibition, % at 4 µM; hit rate 0.53% among 330,000; in the data active = inhibition above about 50%
# Mdm2-MdmX inh: inhibitors of human Mdm2/MdmX interaction | O15151+Q00987 | SaOS-2 split-luciferase Mdm2/MdmX complementation, luminescence | inhibition, % at 8 µM | hit rate 3% among 330,000;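 active = inhibition of at least 50% at 8 µM in the primary screen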
# Target sequence (O15151 whole entry, looked up): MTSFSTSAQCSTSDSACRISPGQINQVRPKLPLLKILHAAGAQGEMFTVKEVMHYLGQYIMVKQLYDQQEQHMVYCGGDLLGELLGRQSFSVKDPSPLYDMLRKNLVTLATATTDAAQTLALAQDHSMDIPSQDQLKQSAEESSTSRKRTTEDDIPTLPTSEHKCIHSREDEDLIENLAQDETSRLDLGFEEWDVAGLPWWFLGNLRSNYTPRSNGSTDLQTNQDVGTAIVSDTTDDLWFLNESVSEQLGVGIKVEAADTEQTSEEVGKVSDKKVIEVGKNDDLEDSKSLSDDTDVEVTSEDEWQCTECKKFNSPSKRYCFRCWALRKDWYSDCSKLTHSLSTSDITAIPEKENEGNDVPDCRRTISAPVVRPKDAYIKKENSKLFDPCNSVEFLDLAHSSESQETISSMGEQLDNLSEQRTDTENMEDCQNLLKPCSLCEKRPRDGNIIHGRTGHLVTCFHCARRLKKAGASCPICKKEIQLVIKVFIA
# Target sequence (Q00987 whole entry, looked up): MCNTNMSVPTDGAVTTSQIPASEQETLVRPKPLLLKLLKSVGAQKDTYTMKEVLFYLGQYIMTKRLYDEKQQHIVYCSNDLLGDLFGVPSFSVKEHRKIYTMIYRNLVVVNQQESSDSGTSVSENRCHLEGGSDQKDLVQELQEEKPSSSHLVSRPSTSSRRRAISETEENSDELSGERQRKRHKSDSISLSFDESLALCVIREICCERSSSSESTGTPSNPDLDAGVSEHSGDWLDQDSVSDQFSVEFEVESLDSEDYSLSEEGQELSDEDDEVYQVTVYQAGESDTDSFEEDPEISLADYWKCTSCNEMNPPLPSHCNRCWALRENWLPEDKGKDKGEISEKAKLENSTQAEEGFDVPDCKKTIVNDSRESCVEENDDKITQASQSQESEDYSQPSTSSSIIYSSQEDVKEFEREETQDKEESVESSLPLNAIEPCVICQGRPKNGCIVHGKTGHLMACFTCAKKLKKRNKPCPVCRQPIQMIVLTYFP
# NTR1 agonist: agonists of human neurotensin receptor NTR1 | P30989 | NTR1-U2OS beta-arrestin-GFP spot imaging, agonist mode | activation, % at 20 µM | hit rate 0.17% among 330,000 | AID 493036;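 active = activation at or above 40% of the spot to cytoplasm intensity ratio, with at least 20 cells analyzed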;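 also: 0% = DMSO without peptide and 100% = 100 nM NTR1 peptide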
# Mdm2-MdmX conf: confirmation of human Mdm2/MdmX interaction inhibitors. shares compounds with Mdm2-MdmX inh. Mdm2-MdmX binding, luminescent assay. inhibition, % at 8 µM. hit rate 55% among 10,000; in the data active = inhibition above about 40%
# Full FLuc ctr: full-length luciferase inhibition in Mdm2/MdmX counter-screen; shares compounds with Mdm2-MdmX inh; SaOS-2 full-length luciferase counterscreen, luminescence; AID 504607; inhibition, % at 8 µM; hit rate 77% among 6,200;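 active = mean inhibition at 8 µM reaching about 37%, which flags the compound as non-specific, limit read from the data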;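 also: p53-null SaOS-2 cells with luciferase driven by a doxycycline-inducible promoter; compound on cells about two nights before reading with doxycycline added after day one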
# * hit, by the source's call; nt = no result shown. A selection: hits, their analogues and other compounds. The true share with any hit is near 3.8%.
SMILES,Beta apoptosis,A1 inh,697 NFkB inh,Jurkat NFkB inh,Mdm2-MdmX inh,NTR1 agonist,Mdm2-MdmX conf,Full FLuc ctr
C/C(=N\NC(=O)c1cc(C)oc1C)c1ccc(C)c([N+](=O)[O-])c1,-5,-1,13,2,96*,0,-13,nt
CC(C)(C)OC(=O)NCCCC[C@H](NC(=O)c1nc[nH]c1C(=O)NCc1ccccc1)C(=O)OC(C)(C)C,-3,0,-6,-5,35,10,nt,nt
C=CCn1cnc2c(oc3ccccc32)c1=O,-6,1,-18,-19,-7,0,nt,nt
Cc1nc2ccc([N+](=O)[O-])cc2nc1C,-6,0,8,4,14,-2,nt,nt
C=C(C(=O)Oc1c(C(C)(C)C)cccc1C(C)(C)C)c1ccccc1,11,0,-10,-14,-10,-2,nt,nt
Cc1cccc2sc(N(CCN3CCOCC3)C(=O)CCS(=O)(=O)c3ccccc3)nc12,nt,0,-11,1,69*,6,46*,68*
COc1ccccc1/C=C/C(=O)c1cc(Br)ccc1OC(=O)c1ccco1,20,2,-12,-8,55*,20,14,nt
COc1cccc(-c2nc(C(=O)NCC3CCCO3)cc3c2[nH]c2ccccc23)c1 (centres undefined),33,1,25,-13,65*,7,25,nt
CCOc1cc(/C=N/Nc2nc(C)cc(=O)[nH]2)ccc1O,2,0,5,-6,10,1,nt,nt
CN(C)CCCn1c(SCC(=O)Nc2nc(-c3cccc(Br)c3)cs2)nc2ccccc2c1=O,15,1,-5,8,100*,6,56*,115*
C/C(=N\NC(=O)c1c(C)nc2ccccn12)c1ccc(O)cc1O,88*,1,-11,29,74*,0,78*,34
CCC(=O)Nc1cc2nn(-c3ccc(C)cc3)nc2cc1C,-12,-7,-240,-54,67*,-1,67*,146*
COc1ccc(N(C(=O)CCl)C(C(=O)NC2CCCCC2)c2cccnc2)cc1 (centres undefined),-14,1,-58,15,96*,5,100*,54*
CCCCc1ccc(-c2nc(-c3ccncc3)no2)cc1,-2,-6,-219,-136,-106,3,nt,nt
O=C(CCl)c1ccc2c(c1)CCN2C(=O)C1CC1,-25,0,13,17,80*,3,39,27
O=C(NCC1CCCCC1)c1cc2ccccc2cc1O,-7,-1,-16,-37,-17,2,nt,nt
Cc1ccc(O)c(CNc2nc3ccccc3n2C(C)C)c1,-15,0,-6,-8,5,0,nt,nt
CC(=O)Nc1ccc(S(=O)(=O)N(C)CC(=O)OC(C)C(=O)NC2CCCC2)cc1 (centres undefined),-2,0,-8,5,-19,0,nt,nt
O=C(CN1C(=O)COc2ccccc21)NCCCN1CCOCC1,-7,0,-6,-8,-15,1,nt,nt
CCOc1ccccc1N(CC(=O)NC1CCCC1)C(=O)CNC(=O)c1cccs1,1,0,18,-5,9,0,nt,nt
CCN1CCCC1CNC(=O)c1ccc2c(c1)NC(=O)/C(=C\c1ccc(C)cc1)S2 (centres undefined),0,3,-3,2,97*,15,34,69*
N#Cc1ccc(N/N=C/c2cn(-c3ccccc3)nc2-c2ccccc2)c([N+](=O)[O-])c1,87*,1,16,9,91*,1,5,nt
O=C(CC1Oc2ccccc2NC1=O)NCc1ccccc1 (centres undefined),nt,-1,13,-3,3,2,nt,nt
O=C(Nc1ccc(N2CCN(Cc3ccccc3F)CC2)cc1)c1ccc([N+](=O)[O-])o1,48,2,1,37,81*,42*,69*,16
Cc1ccc(N=Nc2ccc(O)c3ncccc23)cc1C,-6,-4,-93,25,78*,-1,88*,26
SMILES,Beta apoptosis,A1 inh,697 NFkB inh,Jurkat NFkB inh,Mdm2-MdmX inh,NTR1 agonist,Mdm2-MdmX conf,Full FLuc ctr
CN1CCN(CC(O)Cn2c3ccccc3c3ccccc32)CC1 (centres undefined),-11,0,10,1,29,-1,nt,nt
CC1CCCC(C)N1C(=O)COC(=O)c1ccc2ccccc2n1 (centres undefined),-8,0,-6,4,22,-1,nt,nt
NC(=O)C1CCN(C(=O)c2cc(-c3ccc(Cl)cc3)nc3ccccc23)CC1,-3,-1,13,7,7,-1,nt,nt
COc1ccc(-n2nc(C(=O)NCC(=O)Nc3cccc(NC(C)=O)c3)c3ccccc3c2=O)cc1,-3,1,20,-1,10,0,nt,nt
O=C(C[C@@H]1C/C=C\C[C@@H](Cc2ccc(F)cc2)C(=O)OC[C@@H](Cc2ccccc2)NC1=O)N[C@H](CO)Cc1ccccc1,1,1,0,-10,80*,3,66*,41*
CC1CCCC(NC(=O)COC(=O)c2ccc3ncsc3c2)C1C (centres undefined),-3,0,-6,-6,7,2,nt,nt
Cc1ccc(C2=NS(=O)(=O)N(C)C(C(=O)Nc3cc(C)n(CC(=O)N4CCC(C)CC4)n3)=C2)cc1,-1,-2,4,1,9,0,nt,nt
Cc1ccc2cc(CN(CC3CCCO3)C(=O)NC3CCCCC3)c(=O)[nH]c2c1C (centres undefined),-3,1,19,4,3,-1,nt,nt
C[C@@H](C[C@@H](O)[C@H](O)C(C)(C)O)[C@@H]1CC[C@]2(C)C3=CC[C@H]4C(C)(C)C(=O)CC[C@]4(C)[C@H]3CC[C@@]12C,nt,1,7,26,51*,24,40*,96*
COC(=O)N/N=C/c1cc(N=Nc2ccccc2)ccc1O,-10,-2,3,-8,34,0,nt,nt
Cc1ccc(C)c(C(=O)Nc2cc(C)nn2-c2nc(C)cc(C)n2)c1,2,1,-12,24,57*,7,39,60*
CC(C)(C)OC(=O)C[C@@H]1C/C=C\C[C@@H](CC(=O)N(CCO)Cc2ccccc2)C(=O)NC[C@H](c2ccccc2)OC1=O,3,0,24,4,60*,4,40*,71*
CCOC(=S)SCC(=O)Nc1nc(-c2ccc(Br)cc2)cs1,28,0,1,8,84*,3,76*,102*
O=C(CN1C(=O)/C(=C\c2cccc(Br)c2)Oc2ccccc21)NCCCN1CCOCC1,nt,1,5,-14,63*,11,11,nt
COc1cc(C(=O)Nc2ccc(N3CCCS3(=O)=O)cc2)c([N+](=O)[O-])cc1OC,-5,0,18,-5,-25,2,nt,nt

# Assay outcomes deposited in PubChem by several laboratories.
